About 83,000 compounds went through this panel and 20% of them were active in at least one assay; those are over-represented in the sample as a whole.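 Values shown are percent growth following 48 h exposure of cells in 96-well plates to a single concentration of compound; below 10 was considered active.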 Values without a mark were called inactive. Activity calls are given as the source filed them.
Key:
Assay in all cases: NCI-60 one-dose screen, 48 h (100 = growth as untreated, 0 = no growth, -100 = all killed)
Conditions in all cases: 10 µM unless noted
SK-MEL-2 melanoma = test system: SK-MEL-2 melanoma
EKVX NSCLC = test system: EKVX NSCLC
SN12C renal = test system: SN12C renal
TK-10 renal = test system: TK-10 renal
ACHN renal = test system: ACHN renal
CAKI-1 renal = test system: CAKI-1 renal
A498 renal = test system: A498 renal
CCRF-CEM leukemia = test system: CCRF-CEM leukemia
MOLT-4 leukemia = test system: MOLT-4 leukemia
SR leukemia = test system: SR leukemia
RPMI-8226 leukemia = test system: RPMI-8226 leukemia
OVCAR-8 ovarian = test system: OVCAR-8 ovarian
OVCAR-5 ovarian = test system: OVCAR-5 ovarian
OVCAR-4 ovarian = test system: OVCAR-4 ovarian
SK-OV-3 ovarian = test system: SK-OV-3 ovarian
IGROV1 ovarian = test system: IGROV1 ovarian
OVCAR-3 ovarian = test system: OVCAR-3 ovarian
HS 578T breast = test system: HS 578T breast
NCI/ADR-RES ovarian = test system: NCI/ADR-RES ovarian

SMILES	growth (SK-MEL-2 melanoma)	growth (EKVX NSCLC)	growth (SN12C renal)	growth (TK-10 renal)	growth (ACHN renal)	growth (CAKI-1 renal)	growth (A498 renal)	growth (CCRF-CEM leukemia)	growth (MOLT-4 leukemia)	growth (SR leukemia)	growth (RPMI-8226 leukemia)	growth (OVCAR-8 ovarian)	growth (OVCAR-5 ovarian)	growth (OVCAR-4 ovarian)	growth (SK-OV-3 ovarian)	growth (IGROV1 ovarian)	growth (OVCAR-3 ovarian)	growth (HS 578T breast)	growth (NCI/ADR-RES ovarian)
Clc1c(Cl)[n+](Cc2ccc3ccccc3c2)cn1Cc1ccc2ccccc2c1	-55% (active)	38.7%	28.1%	-63% (active)	84.7%	89.7%	54.7%	6.14% (active)	-0.428% (active)	-55.6% (active)	-43% (active)	-10.7% (active)	54.9%	-3.18% (active)	19%	-20.3% (active)	-21.8% (active)	53.1%	97.8%
CN(C)CCCC1(c2ccc(F)cc2)OCc2cc(-c3ccc4cc[nH]c4c3)ccc21 (stereo not drawn)	87.6%	61.6%	58.6%		36.2%	30.4%	81.5%	33.2%	-8.83% (active)	-2.82% (active)	36.7%	57.9%	84.4%	44.4%	90.2%	23%	45.6%	54.6%	56.8%
COc1ccc(-c2nn(-c3ccccc3)cc2/C=C/C(=O)NNC(=O)Nc2ccc(C)cc2)cc1	102%	97.2%	97%	99%	102%	91.5%	109%	47.4%	43%	64%	93.3%	98.1%	103%	101%	92.8%	93%	107%	99.7%	92.8%
CCOc1c(OC)cc2c(c1O)C(=O)N[C@@H]1[C@@H](O)[C@@H](O)[C@H](O)C[C@@H]21	106%	98%	104%	93.9%	103%	91.3%	99.5%	103%	92.4%	89.2%	103%	101%	98.7%	107%		102%		100%	110%
CS(=O)(=O)c1nnc(-c2ccccc2)s1	112%	109%	105%	113%	83.9%	94.9%	91.4%	76.5%	88.1%	40.3%	99.5%	97.4%	99.3%	99.5%	98.8%	103%	99.3%	108%	104%
C#Cc1cccc(Nc2nc(C)nc3cc(NC(=O)CCl)ccc23)c1	-69.8% (active)	-58.8% (active)	-67.8% (active)	-93.9% (active)	-92% (active)	-91% (active)	48.2%	-12.3% (active)	-20.7% (active)	-40.4% (active)	-47.5% (active)	-15.4% (active)	-84.7% (active)	-42.2% (active)	8.47% (active)	-56.7% (active)	-88.2% (active)	-11.6% (active)	-22% (active)
O=C1c2cccc3cccc(c23)C(=O)N1C/C=C/c1ccc2c3c(cccc13)C(=O)N(CCO)C2=O	90.7%	91.5%	75.7%	98.7%	34.1%	63.1%	74.7%	83.3%	80%	67.1%	74%	69.6%	79.2%	40.1%	72.3%	78.7%	87.9%	61.6%	80.2%
N#Cc1cncc(-c2ccc3ncnc(Nc4cccc(Cl)c4)c3c2)c1	90.5%	40.7%	82.9%	43.9%	58.6%	66.1%	33.4%	101%	87.5%	74.3%	80.3%	49.1%	85%	41.5%	53.4%	45.1%	58%	61.2%	72.8%
Cc1cccc(N2CCC(=O)NC2=S)c1	122%	107%	98.2%	104%	107%	101%	107%	154%	104%	121%	117%	99.9%	105%	107%	107%	103%	110%	107%	105%
CCCCCCCC/C=C\CCCCCCCCOc1ccc(CC(=O)NCC[N+]2(C)CCOCC2)cc1	112%	91.2%	64.1%	44.7%	82.9%	53.5%	91.8%	53%	79.9%	71.7%	66.6%	73%	29.5%		98.8%	5.35% (active)	98.1%	72.5%	104%
O=C(CI)NC(=O)NC(=O)NCc1ccccc1	69.4%	93.6%	33%	74.7%	-45.5% (active)	5.31% (active)	91.2%	-23.8% (active)	-24.5% (active)	-5.93% (active)	29.4%	56.3%	44.3%	30.3%				102%	71%
N#C/C(=C\C=C\c1ccc(-c2cc(Cl)ccc2Cl)o1)c1nc2ccccc2s1	104%	80.2%	92%	118%	90.5%	75.1%	126%	91.8%	99.1%	92.7%	96.5%	96.4%	102%	98.9%	76.8%	70.6%	105%	100%	100%
CC1(C)CC[C@]2(C(=O)N[C@H](CO)Cc3ccccc3)CC[C@]3(C)C(=CC[C@@H]4[C@@]5(C)CCCNC(C)(C)[C@@H]5CC[C@]43C)[C@@H]2C1	107%	90.9%	78.6%	95.5%	101%	77.3%	85.1%	41.8%	35.1%	-5.95% (active)	36%	97%	101%	87.7%	100%		97.3%	85.6%	85.6%
FC(F)(F)Oc1cccc(-c2cnc3ccc(-c4ccncc4)nn23)c1	-21.7% (active)	28.4%	13.2%	17.3%	-0.133% (active)	7.75% (active)	23%	4.57% (active)	4.08% (active)	4.36% (active)	15.9%	14.3%	16.5%	47%		12.1%	8.85% (active)	23.4%	11.6%
CC1=CCC(OC(=O)C(C)(C)CC(O)(C(C)O)C(O)C2(C)C=CC(Cc3ccc(C(C)C)cc3)(C(C)C)CC2)(C(C)C)CC1 (stereo not drawn)	110%	98.3%	105%	86.4%	102%	94.6%	76.2%	79.2%	94.1%	99%	108%	104%		102%			102%	101%	98.2%

— PubChem BioAssay (NCI)
